Screening data: PubChem, National Center for Advancing Translational Sciences (NCATS)
HepG2 tox – kills HepG2 cells in TGF-b inhibitor counter-screen. HepG2 CAGA-GFP viability, ATP luminescence, 18 h. Potency, µM (titrated, usually from 46.1 µM), hits mostly cytotoxic. 0.76% of 410,000 active
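HepG2 CAGA-GFP cells (1000/well, DMEM with 1% FBS) received compound, then TGF-beta at 500 pg/mL final, and were incubated 18 hours at 37 degrees C. Viability was read by CellTiter-Glo luminescence. Media-only wells were set as complete cell-killing and DMSO as no toxicity.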
DRD3 antagonist – D3 dopamine receptor (human) antagonism; 2.5% of 360,000 active; P35462; D3R cells, DiscoveRx beta-arrestin luminescence, antagonist mode; hits give low values; max response, negative = inhibition, %; AID 652054; in the data active means max response below about -50%; inconclusive means no clear call, values can overlap the other calls
Target sequence (P35462 whole entry, looked up): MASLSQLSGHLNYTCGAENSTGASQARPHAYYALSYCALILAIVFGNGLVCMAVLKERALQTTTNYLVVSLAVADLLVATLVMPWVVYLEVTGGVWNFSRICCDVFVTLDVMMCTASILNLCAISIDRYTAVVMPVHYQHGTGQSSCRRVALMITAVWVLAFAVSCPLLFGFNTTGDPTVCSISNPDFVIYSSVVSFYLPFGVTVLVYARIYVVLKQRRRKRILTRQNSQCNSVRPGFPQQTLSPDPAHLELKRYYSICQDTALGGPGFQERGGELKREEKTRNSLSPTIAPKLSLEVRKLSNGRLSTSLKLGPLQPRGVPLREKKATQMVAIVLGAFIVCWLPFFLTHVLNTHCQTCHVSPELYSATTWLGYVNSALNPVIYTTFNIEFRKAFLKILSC
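Cells expressing the human receptor were seeded at 1500 cells/well, incubated overnight at 37 degrees C in 5% CO2, then exposed to library compounds with dopamine controls for 90 minutes at 37 degrees C before luminescent detection.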
DRD3 agonist – D3 dopamine receptor (human) agonism; AID 652048; P35462; 0.58% of 410,000 active; D3R DiscoveRx beta-arrestin cells, luminescence, 90 min; max activation, %; in the data active means max activation above about 30%
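Cells at 1500/well, incubated overnight, then treated with pinned compounds (dopamine as control) for 90 min at 37 degrees C. DiscoveRx reagent added for 30 - 60 minutes at room temperature; luminescence read.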
S2 tox – reduces viability in counter-screen for ATXN expression inhibitors; 0.49% of 400,000 active; S2 cells (HEK-293 line with an ATXN2-luciferase reporter) viability, CellTiter-Fluor protease fluorescence, 24 h; Potency, µM (series often up to 56.7 µM), hits mostly cytotoxic; AID 651635; further: nearly all actives have a fitted effect of over 40% in size
ATXN2 expr inh – inhibitors of ATXN2 expression; AID 1745845; 0.72% of 360,000 active; Potency, µM (doses to about 57 µM), usual class: inhibitors; HEK-293 ATXN2-luciferase reporter, luminescence, 24 h; further: nearly all actives have a fitted effect of over 55% in size
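qHTS (up to 57 uM final) was run with 24 h compound exposure of reporter cells at 37 °C. Each well was multiplexed: SteadyGlo luminescence measured ATXN2-luciferase expression after a fluorogenic Gly-Phe-AFC viability readout (25 uM final).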
TGFb inhibitor – blocks TGF-b signaling | HepG2 CAGA-GFP TGF-b/SMAD3 reporter, GFP fluorescence, 18 h; TGF-beta stimulated, 500 pg/mL final | Potency, µM (series often up to 46.1 µM), usual class: inhibitors | 1.2% of 410,000 active | AID 588855; further: nearly all actives have a fitted effect of over 65% in size
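HEPG2 CAGA-GFP cells (1000/well, DMEM with 1% FBS) were pre-incubated 2 h at 37 degrees C, given compound by pin tool, then stimulated with TGF-beta at 500 pg/mL final for 18 h before per-cell GFP fluorescence imaging.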
Hits are given with their value; n = inactive; u = inconclusive; x = no result shown; ! = a repeat was not active; [ ] = remark or other dose. Shown are actives, neighbours in structure and some others; about 4.8% of the full set was active somewhere. Unless noted, the call rests on the fitted dose curve; in most records, active means well fitted curve in the direction sought with a large enough effect; inconclusive means small, poorly fitted or top-dose-only effect, or another doubt; inactive means no such curve, though single readings can be large; an effect the other way counts as inactive or inconclusive.

SMILES | HepG2 tox | DRD3 antagonist | DRD3 agonist | S2 tox | ATXN2 expr inh | TGFb inhibitor
Cc1nc2c(-c3ccccc3)c(C)nn2c(C)c1CCC(=O)NCc1ccc(Cl)cc1 | n | x | n | n | n | n
COc1ccc(C(=O)CC(=O)c2ccc(C(C)(C)C)cc2)cc1 | n | n | n | n | u | n
O=C1c2ccccc2NC(c2c(Cl)cccc2Cl)N1Cc1ccccc1 (configuration not stated) | n | n | n | n | n | u
CC1=NN(C(=O)Cc2ccc([N+](=O)[O-])cc2)C(O)(C(F)(F)C(F)(F)F)C1 (configuration not stated) | n | u | n | u | x | 11µM
COc1cc2nc(N(CCCN(C)C)C(=O)c3ccc(C(=O)c4ccccc4)cc3)sc2cc1OC | 16µM | n | n | x | u | u
COc1ccccc1C(=O)NC(=S)/C=C1/N(C)c2ccccc2C1(C)C | n | n | n | u | n | 22µM
COc1ccc(-c2nc(CSCC(=O)N3CCN(c4ccccc4F)CC3)c(C)o2)cc1 | n | x | n | x | u | 6.31µM
Cc1nc2c(OCc3ccc(Cl)cc3Cl)cccn2c1N(C)Cc1cccs1 | 11.2µM | -70.7 | n | x | 8.91µM | u
CCCCCOC(=O)c1ccc(OC(=O)c2cncc(Br)c2)cc1 | n | -74 | n | n | n | n
COc1cccc(NC(=O)c2ccccc2OCC(=O)Nc2ccc(Br)cc2)c1 | n | x | x | x | x | u
Cc1ccc(C2CC(C(F)(F)F)n3nc(C(=O)NCc4c(C)nn(C)c4C)c(Cl)c3N2)cc1 (configuration not stated) | n | n | 34 | n | u | 13µM
COc1cccc(-c2cc3c(c(OC)c2)OCCN(S(=O)(=O)c2ccccc2OC(F)(F)F)C3)n1 | x | x | x | n | x | x
COc1ccc(C(CCNC(C)c2ccccc2)c2ccc(F)cc2)cc1 (configuration not stated) | n | u | n | u | 28.2µM | 12.6µM
CC(C)C[C@H](NC(=O)c1[nH]cnc1C(=O)N[C@@H](Cc1ccccc1)C(=O)OC(C)(C)C)C(=O)OCc1ccccc1 | n | n | n | u | n | u
O=C1CC[C@@H](C(=O)NCC2Cc3cc(Cl)cc(-c4ccc5[nH]ccc5c4)c3O2)N1 (some centres not stated) | x | x | x | n | x | x
O=C(O)c1cc(-n2nnnc2SCc2ccccc2F)ccc1Cl | n | n | n | n | n[11.3 µM] | n
CS(=O)(=O)c1ccc(C(=O)Nc2ccc(Cl)c(-c3ccccn3)c2)c(Cl)c1 | x | x | x | x | n | x
C=CCc1cc(Cl)ccc1OCCOCCNCCOC | n | n | n | n | n | n
CCCCC(=O)OCC(=O)C1(O)Cc2c(O)c3c(c(O)c2C(OC2CC(NC(=O)C(F)(F)F)C(O)C(C)O2)C1)C(=O)c1c(OC)cccc1C3=O (configuration not stated) | n | n | n | 3.5µM | 2.5µM | u
CCN(CC)S(=O)(=O)c1ccc(C(=O)Nc2nnc(C(C)C)s2)cc1 | n | -68.7 | n | n | n | n
CCCNC(=O)C1CCC(Cn2c(=O)c3sccc3n(CC(=O)N(CC)CC)c2=O)CC1 (configuration not stated) | n | x | n | n | n | n
CC(=O)Nc1ccc(NC(=O)c2nc(S(=O)(=O)Cc3cccc(C)c3)ncc2Cl)cc1 | n | -75 | n | u | u | u
Cc1ccccc1CNC(=O)Nc1ccc2c(c1)N(C)C(=O)c1ccccc1S2 | n | x | n | x | x | 7.08µM
O=C(Cn1nc(-c2ccc(Cl)cc2)c2ccccc2c1=O)Nc1cccc(C(F)(F)F)c1 | n | x | n | u | n | 11µM
Cc1nn(CCC(=O)Nc2ccc(Cl)cc2)c(C)c1S(=O)(=O)N1CCCCC1 | n | x | n | x | x | u
SMILES | HepG2 tox | DRD3 antagonist | DRD3 agonist | S2 tox | ATXN2 expr inh | TGFb inhibitor
O=c1oc2ccccc2c(Nc2cccc3ccccc23)c1[N+](=O)[O-] | n | -62.7 | n | n | n | u
COc1ccc(/C=N/NC(=O)c2ccc(Cn3cc([N+](=O)[O-])cn3)o2)cc1O | n | n | n | n | n | n
CC(=O)N1CCCc2ccc(NC(=O)c3ccc(C(F)(F)F)cc3)cc21 | n | x | n | x | x | n
Cc1cccc(CN2CCC(C(=O)Nc3cccc(-c4cccc(F)c4)c3)CC2)n1 | n | n | n | n | u | u
COc1cc(/C=C2\CC/C(=C\c3cc(OC)c(O)c(OC)c3)C2=O)cc(OC)c1O | n | -73.6 | n | x | u | u
CC(C)CCn1c(=O)c2sccc2n2c(CCCC(=O)Nc3ccc(F)c(Cl)c3)nnc12 | n | x | n | x | x | u
O=C1C2C3C=CC(C3)C2C(=O)N1c1n[nH]c(-c2ccccc2)n1 (configuration not stated) | n | n | 34 | n | n | n
CCCCCCCn1c(=N)n(CC(O)c2ccco2)c2ccccc21 (configuration not stated) | 22µM | n | n | n | u | u
COc1ccc(NC(=O)CSc2nc3nc(C)c(Cc4ccccc4Cl)c(C)n3n2)cc1OC | n | x | n | u | n | n
CCc1nnc(SCC(=O)N(C)c2ccccc2)c2cc3sccc3n12 | n | x | n | x | x | u
CCOC(=O)[C@@H]1[C@H]2COc3cc(OC)ccc3[C@@H]2N2C(=O)N(c3ccc(C(F)(F)F)cc3)C(=O)[C@]12C | n | n | 46 | n | n | n
CN(C(=O)c1cccc(NC(=O)c2ccco2)c1)c1ccccc1 | n | n | n | n | n | n
CS(=O)(=O)c1cccc(-c2nnc(NC(=O)c3ccc4c(c3)OCCO4)o2)c1 | n | x | n | x | x | n
CSc1cccc(NC(=O)Cn2ncn3c(cc4ccccc43)c2=O)c1 | n | x | n | x | x | n
COc1ccc(-c2cc(C(F)(F)F)nc(N)n2)cc1 | n | n | n | n | n | n
COc1cccc(C2C(C(=O)Nc3cccnc3)=C(C)Nc3nc(SCc4ccccc4)nn32)c1 (configuration not stated) | n | x | n | n | n | n
O=[N+]([O-])c1ccc(NNC(=S)Nc2ccccc2)cc1 | n | -92.8 | n | u | n | u
CCOC(=O)[C@H]1O[C@@H]1C(=O)N[C@@H](CC(C)C)C(=O)NCCC(C)C | n | n | n | 3.2µM | n | u
Cn1c(N)c(C(=O)Nc2ccccc2)c(=O)[nH]c1=O | n | n | 36 | n | n | n
COc1ccc2c(CNCCc3ccccc3OC)c(C(=O)O)n(Cc3ccc(F)cc3Cl)c2c1 | n | x | n | u | u | u
CCOC(=O)C(C)Sc1ccc2nnc(-c3ccc(OCC)cc3)n2n1 (configuration not stated) | n | x | x | x | x | n
Cc1nc(NC(=O)c2ccc(Br)s2)sc1C(=O)N(C)C | n | -69 | n | n | n | n
CN(C)[C@@H](CCOc1cccc2ccccc12)c1ccccc1 | x | x | x | u | 32µM! | x
Cn1c(CN2CCCC2)nc2cc(NC(=O)COc3ccc(Cl)cc3)ccc21 | n | -69 | n | n | n | u
Brc1ccc(-c2nnc(SCCC3OCCCO3)o2)cc1 | n | n | n | n | n | n
Cc1c(C)c2c(C)nn(-c3ccccc3)c2[nH]c1=O | n | n | n | n | n | n
Fc1ccccc1NC(=S)N/N=C/c1ccccc1Br | n | -79 | n | n | n | n
C(=C\c1ccnc2ccccc12)/c1ccc(-[n+]2cc[n+](-c3ccc(/C=C/c4ccnc5ccccc45)cc3)cc2)cc1 | n | x | x | x | x | u
